Bioassay records as filed in PubChem.
Chronic BCR inh: blocks chronic active B-cell receptor signaling. ABC-DLBCL IkBa-CBG/CBR reporter, luminescence ratio, 4 h. Potency, µM (highest dose often 46.1 µM), without a hit: top-dose activity change, negative = inhibition, actives largely listed as inhibitors. actives 0.05% (n = 340,000); active means well fitted inhibition curve with a large enough effect in the signal ratio, with a control signal flat, not every such curve was filed as active; inconclusive means small, poorly fitted or top-dose-only effect, or effect the other way, or a change in a side signal; the % refers to the signal ratio;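 further: potency means the concentration at half of the fitted maximal effect; plate controls were basal doxycycline-induced cells for no effect and cells given 10 µM MG132 for full effect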
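Doxycycline induced both beetle luciferases in TMD8 lymphoma cells; IKK-driven degradation limits the IkappaBalpha-fused green signal, while red luminescence normalises for cell number and nonspecific effects. Compounds tested up to 46 uM, 4 hrs.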
DT40 TDP1 no CPT: qHTS for Inhibitors of human tyrosyl-DNA phosphodiesterase 1 (TDP1): qHTS in cells in absence of CPT; actives 15% (n = 420,000); Potency, µM (series often up to 46.2 µM), inactives show at the highest dose activity change, negative = growth inhibition, most hits filed as inhibitors; DT40 Tdp1-/- hTDP1 cells, no CPT, ATP luminescence, 48 h; further: potency means the concentration at half of the fitted maximal effect; on the % scale 0 is the no-effect control and ±100 the full control effect; nearly all actives have a fitted effect of over 55% in size
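Luminescent ATP content (CellTiter-Glo) served as the growth readout. Knockout chicken DT40 cells expressing human TDP1 were exposed to compounds without camptothecin for a minimum 48 hr at 37 °C.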
SW480 rerep: induces DNA re-replication in SW480 colon adenocarcinoma cells; Potency, µM (highest dose often 46.1 µM), without a hit: at the highest dose re-replication activation, actives largely listed as activators; AID 624297; actives 1.8% (n = 340,000); SW480 DNA re-replication, Hoechst DNA content imaging, 48 h; further: potency means the concentration at half of the fitted maximal effect; % of control where 0% means no effect; nearly all actives have a fitted effect of over 55% in size
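250 cells/well; 23 nL cpd via pin tool; 48 hr, 37 C, 5% CO2; Hoechst 40 min; imager read of total nuclear intensity, ex 405/em 500-530 nm.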
MCF10A rereplic: inducers of DNA re-replication in MCF 10A breast cells. Potency, µM (top dose mostly 46.1 µM), for the others: top-dose activity, positive = re-replication, actives largely listed as activators. MCF 10A DNA re-replication, Hoechst nuclear intensity, 48 h. actives 2.9% (n = 350,000); further: potency means the concentration at half of the fitted maximal effect; % of control where 0% means no effect; nearly all actives have a fitted effect of over 50% in size
IL-1B inflam inh: blocks inflammasome-driven IL-1 beta release; THP-1 LPS/ATP IL-1B secretion, AlphaLISA, 16 h; stronger effect = lower value; actives 4.7% (n = 360,000); activity change, % at 57.5 µM; in the data active means activity change below about -50%; inconclusive means mostly about -30% to -49%; further: on the % scale 0 is the no-effect control and ±100 the full control effect
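Secreted IL-1B measured by AlphaLISA bead assay after 16 h compound exposure of THP-1 cells; compounds (final up to 57.5 uM) added 1 h before LPS (250 ng/mL) and ATP (1.25 mM) stimulation; lower signal means less secretion.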
TDP1 cell CPT: growth inhibition of DT40 Tdp1-/-;hTDP1 cells with camptothecin (screen for TDP1 inhibitors); chicken DT40 Tdp1-/-;hTDP1 cells + 20 nM CPT, ATP luminescence, 48 h; actives 12% (n = 420,000); Potency, µM (top dose mostly 46.2 µM), inactives show top-dose activity change, negative = growth inhibition, most hits filed as inhibitors; further: potency means the concentration at half of the fitted maximal effect; on the % scale 0 is the no-effect control and ±100 the full control effect; nearly all actives have a fitted effect of over 55% in size
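Chicken DT40 Tdp1-/- cells stably complemented with human TDP1 were seeded at 400 cells/well in medium containing 20 nM camptothecin, exposed to pin-transferred compounds, and grown at 37 °C for at least 48 hr. Viability was read as ATP luminescence.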
An asterisk follows results filed as active; ? = inconclusive; nt = no result given. Most compounds without a hit are left out; they make up all but 19% or so of the library. Unless noted, the call rests on the fitted dose curve; in most records, active means well fitted curve in the direction sought with a large enough effect; inconclusive means small, poorly fitted or top-dose-only effect, or another doubt; inactive means no such curve, though single readings can be large; an effect the other way counts as inactive or inconclusive.

SMILES	Chronic BCR inh	DT40 TDP1 no CPT	SW480 rerep	MCF10A rereplic	IL-1B inflam inh	TDP1 cell CPT
COCCCNC(=O)CSc1nc2cc3c(cc2c(=O)n1CCCCCC(=O)NCc1ccc(OC)cc1)OCO3	10.6%	-22.0%	nt	nt	nt	-8.1%
O=C(NCCc1ccc(Cl)cc1)C(=O)NCC(c1ccco1)S(=O)(=O)c1ccccc1 (stereo unspecified)	?	-8.8%	nt	nt	nt	-9.5%
Cc1ccc(NC(=O)C2=C(c3ccccc3)S(=O)(=O)CCS2(=O)=O)cc1	?	0.581µM*	2.06µM*	?	-104.0*	0.461µM*
O=C(NC1=NCCS1)c1cc(-c2cccnc2)nc2ccccc12	?	20.6µM*	0.2%	-4.2%	1.3	16.4µM*
Cc1ccc(N2CCN(C(=O)CCc3nc4ccccc4[nH]3)CC2)c(C)c1	-11.0%	?	0.7%	1.7%	-1.2	18.4µM*
C/C(=N\NC(=O)c1cc(-c2ccncc2)nc2ccccc12)c1ccc(N2CCOCC2)cc1	?	?	-22.1%	5.8µM*	12.3	?
COc1cccc(-n2c(=O)c3sccc3n(Cc3cc(=O)n4cc(Cl)ccc4n3)c2=O)c1	nt	-6.1%	nt	nt	nt	-7.5%
O=C(c1ccccc1)c1ccc2cc(O)ccc2c1	?	?	?	-2.9%	-54.3*	-18.1%
Cc1ccc(-c2nnc(SCC(=O)N3CC(C)CC(C)C3)o2)cc1C (stereo unspecified)	3.7%	20.6µM*	-4.5%	0.7%	5.3	25.9µM*
Cc1ccc(S(=O)(=O)N2CCN(c3nc(-c4cccs4)nc4c3ncn4COC(=O)C(C)(C)C)CC2)cc1	nt	0.5%	nt	nt	nt	-4.1%
O=C(CNc1ccc(Br)cc1)Nc1cccc(S(=O)(=O)N2CCCC2)c1	1.6%	?	2.1%	12.7%	0.0	?
Cc1ccc2sc(-c3ccc(NC(=O)/C=C\C(=O)O)cc3)nc2c1	?	-9.9%	?	23.1µM*	?	3.4%
O=C(NC(=S)N(Cc1ccccc1)Cc1ccccc1)C1CCCCC1	10.8%	23.1µM*	1.4%	-7.5%	-6.6	?
O=C(NCCCCCCNC(=O)OCc1ccccc1)OCc1ccccc1	nt	-2.0%	0.7%	-0.7%	-6.2	1.4%
Cc1nc2ccc(NS(=O)(=O)c3cccc([N+](=O)[O-])c3)cc2s1	?	14.6µM*	1.6%	-5.6%	12.2	18.4µM*
COc1ccc(OC)c(/C=C/C(=O)N(C)CC(=O)Nc2ccc(C)cc2)c1	-4.1%	10.3µM*	17.4%	2.4%	-4.2	6.51µM*
COc1ccc(C(=O)N2CCN(c3ccc(NC(=O)Cc4ccccc4)cc3)CC2)cc1	?	?	-0.1%	?	0.8	?
COc1ccc(OC)c(C2CC(=O)c3c([nH]c(C(=O)OC(C)C)c3C)C2)c1 (stereo unspecified)	?	0.82µM*	3.66µM*	?	10.3	0.82µM*
Cc1ccc(NC(=O)Nc2cccnc2)cc1Cl	4.5%	-5.9%	23.0%	4.4%	?	?
COCCCNC(=O)COc1ccc(Br)cc1Cl	0.3%	-2.4%	1.0%	1.6%	-11.2	-5.1%
C/C(=N\NC(=O)c1cc(Br)ccc1O)c1ccccn1	?	3.66µM*	?	?	-81.3*	3.26µM*
Cc1ccc(NCc2cccc(B(O)O)c2)cc1	nt	-25.6%	?	-6.3%	-94.8*	-26.9%
Cn1c(N2CCCCC2)nc2c1c(=O)[nH]c(=O)n2C	-0.5%	-13.4%	-11.2%	1.0%	28.2	-2.3%
COc1ccccc1CNc1nc(-c2ccccc2CO)c2sccc2n1	nt	?	nt	nt	-27.0	?
COc1cccc(N2CCN(C(=O)c3ccc4nc(N5CCCCC5)sc4c3)CC2)c1	?	16.4µM*	0.6%	24.1%	?	?
SMILES	Chronic BCR inh	DT40 TDP1 no CPT	SW480 rerep	MCF10A rereplic	IL-1B inflam inh	TDP1 cell CPT
O=C(Nc1cc(Sc2ccccn2)cc([N+](=O)[O-])c1)c1cccc(Cl)c1	?	?	-1.9%	28.5%	?	?
O=c1nc2n(CCO)c3ccccc3cc-2c(=O)[nH]1	nt	4.6%	?	?	4.1	12.7%
Cc1ccc(CN(Cc2ccccn2)C(=O)Nc2ccc(C)c(C)c2)cc1	0.5%	?	?	1.4%	-57.9*	?
O=C(CNS(=O)(=O)c1ccccc1)NCC(=O)OCc1ccc(Cl)cc1	-5.9%	0.1%	-4.9%	-12.9%	2.7	-6.0%
CC(=O)Nc1ccc(NC(=O)c2ccc3sc([C@H]4C[C@H](O)[C@@H](CO)O4)nc3c2)cc1	nt	-1.7%	nt	nt	16.0	-10.5%
CCOC(=O)C1(Cc2ccccc2C(F)(F)F)CCN(Cc2ccon2)CC1	-10.1%	14.6µM*	-5.4%	11.7%	-8.0	?
Cc1ccc(-c2c3c(nc4sc(C(N)=O)c(N)c24)CCC3)cc1	10.0%	?	24.2%	11.6µM*	-19.3	?
O=C(NC(=S)Nc1ccccc1N1CCOCC1)c1ccc(-c2ccccc2F)o1	3.3%	23.1µM*	15.9%	5.4%	-10.0	13µM*
COc1cc(C(=O)O)ccc1OCc1ccncc1	0.4%	-1.3%	1.3%	15.1%	1.7	-3.4%
O=C(CCN1C(=O)S/C(=C\c2ccccc2)C1=O)NC1CCS(=O)(=O)C1 (stereo unspecified)	?	-15.8%	12.2%	-0.7%	-21.4	?
CCc1nnc(NC(=O)CSc2nnc(Cc3ccccc3)o2)s1	3.6%	-25.0%	0.9%	0.7%	32.1	?
CCOC(=O)COc1ccc([N+](=O)[O-])cc1-c1ccnc2cc(-c3ccc(C)cc3)nn12	nt	-20.7%	nt	nt	nt	-3.0%
CCCCCC(=O)N1C[C@@H](O)[C@H](n2cc(-c3ccc(F)cc3)nn2)C[C@@H]1c1ccc(C)cc1	nt	18.4µM*	nt	nt	-16.3	?
O=C(CNC(=O)N1CC(=O)Nc2ccccc21)Nc1ccc(F)c(Cl)c1	6.7%	3.1%	-15.2%	-1.6%	-6.8	-16.7%
O=C(CSCc1cnn(-c2ccccc2)c1-n1cccc1)NCc1cccs1	?	?	-8.8%	1.8%	3.9	-5.0%
CN(C(=O)CSCC(=O)Nc1ccc(Cl)cc1)C1CCCCC1	?	14.6µM*	-12.8%	-1.8%	-53.2*	?
Cc1ccc(/C=C/C(=O)c2nc3ccccc3[nH]2)cc1	12.6µM*	16.4µM*	?	?	?	20.6µM*
